# Bioassay records deposited in PubChem by several laboratories.
# A selection: hits, their analogues and other compounds. The true share with any hit is near 2.6%.
# M18AAP inhibitor = PfM18AAP enzyme inhibition; recombinant PfM18AAP, H-Glu-NHMec fluorogenic cleavage; 1.2% of 290,000 active; inhibition, % at 7.35 µM;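 active = inhibition above the campaign mean inhibition over all tested compounds plus 3 SD, cut at about 28% in these data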;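 note: 0% = plate median of test compound wells and 100% = 2 mM ZnCl2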
# ABHD5 PLIN5 PPI = inhibitors of human ABHD5-perilipin-5 interaction; Q00G26+Q8WTS1; Split G. princeps luciferase complementation, luminescence, 4 h; inhibition, % at 4 µM; 0.78% of 360,000 active; AID 602281;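 active = inhibition above the mean inhibition across every tested compound plus 3 SD, cut at about 22% in these data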;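 note: 0% = DMSO only wells and the 100% control is not disclosed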
# Target sequence (Q00G26 whole entry, looked up): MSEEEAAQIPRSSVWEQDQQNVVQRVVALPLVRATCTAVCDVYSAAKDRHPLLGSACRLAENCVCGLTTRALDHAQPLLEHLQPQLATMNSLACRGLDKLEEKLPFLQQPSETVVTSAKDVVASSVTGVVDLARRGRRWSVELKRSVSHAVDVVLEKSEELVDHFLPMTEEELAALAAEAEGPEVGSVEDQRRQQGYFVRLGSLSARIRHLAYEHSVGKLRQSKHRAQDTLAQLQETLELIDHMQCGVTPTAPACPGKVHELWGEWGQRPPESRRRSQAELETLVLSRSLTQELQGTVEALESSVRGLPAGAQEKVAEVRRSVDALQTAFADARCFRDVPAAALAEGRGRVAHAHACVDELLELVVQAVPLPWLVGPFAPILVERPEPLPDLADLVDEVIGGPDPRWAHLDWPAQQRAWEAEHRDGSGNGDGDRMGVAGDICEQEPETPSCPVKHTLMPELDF
# Target sequence (Q8WTS1 whole entry, looked up): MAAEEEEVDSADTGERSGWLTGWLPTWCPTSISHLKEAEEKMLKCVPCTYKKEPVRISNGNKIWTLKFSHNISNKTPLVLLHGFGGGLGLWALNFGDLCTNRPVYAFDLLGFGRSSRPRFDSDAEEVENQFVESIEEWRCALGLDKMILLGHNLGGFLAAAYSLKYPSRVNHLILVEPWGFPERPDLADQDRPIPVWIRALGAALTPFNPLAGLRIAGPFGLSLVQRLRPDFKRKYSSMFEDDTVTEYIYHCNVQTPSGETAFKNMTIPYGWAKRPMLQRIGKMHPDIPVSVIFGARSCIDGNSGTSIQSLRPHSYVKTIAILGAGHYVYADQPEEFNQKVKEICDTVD
# Rce1 inh = yeast Ras-converting enzyme inhibition | Q03530 | yeast membranes, quenched prenylated peptide cleavage fluorescence | calls only | 0.27% of 290,000 active | AID 2563;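 active = fall in fluorescence gain of 50% or more versus controls, with final raw signal at or below 3038400; inconclusive = same 50% fall but final raw signal above 3038400; inactive = fall in fluorescence gain under 50%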;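 note: plate controls were neutral control wells for no effect and wells lacking membranes for full effect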
# Exocytosis inh = blocks lytic granule exocytosis. TALL-104 LAMP-1 surface exposure, flow cytometry; cells stimulated with thapsigargin and PMA. AID 651702. inhibition, % at 10 µM. 0.66% of 360,000 active;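 active = inhibition above about 55%, limit read from the data; inconclusive = no clear call, values can overlap the other calls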
# Platelet DG rel = platelet dense granule release activity. AID 1663. 0.22% of 300,000 active. inhibition, %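 (compounds screened at 7.5 µM in platelet-rich plasma)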. human platelet-rich plasma, SFLLRN dense granule ATP release, luminescence;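 active = mean replicate score, as percent of positive control, at or above 50; inconclusive = mean below 50 but at least one replicate at or above 50; inactive = mean and every replicate below 50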
# An asterisk follows results filed as active; i = inactive; u = inconclusive; x = not tested or not shown; + = active, no number.
SMILES,M18AAP inhibitor,ABHD5 PLIN5 PPI,Rce1 inh,Exocytosis inh,Platelet DG rel
CC(C)C(=O)NC(CC(=O)O)c1ccccc1 (configuration not stated),-2,0,i,-4,-2
Cc1cccc(NC(=S)N/N=C/c2cccc(O)c2)c1C,7,-5,i,-6,19
CCOC(=O)c1c2c3c(cccc3[nH]c1=O)C(=O)c1ccccc1-2,2,1,x,-2,-2
O=C1OC(/C(=C\NCc2ccccc2)[N+](=O)[O-])c2ccccc21 (configuration not stated),23,3,i,-2,-9
CC(=O)Nc1ccc(C(=O)NNC(=O)c2cccs2)cc1,13,2,i,-2,0
CCCC(C)c1nnc(NC(=O)CN2C(=O)c3ccccc3C2=O)s1 (configuration not stated),10,-2,i,6,-4
O=C1CSC(=S)N1c1cccc(Br)c1,30*,-17,i,-9,-3
CCCc1nnc(SCC(=O)Nc2nccs2)o1,4,0,i,12,-4
COc1ccc(C2Nc3ccccc3C(=O)N2Cc2ccccc2)cc1COc1ccccn1 (configuration not stated),1,-5,+,-7,-9
COc1ccc(NC(=O)c2ccccn2)cc1,4,-3,i,-1,58*
COc1ccccc1OCc1ccc(C(=O)N2CCOCC2)o1,7,9,i,-3,4
CN(C)CCCN(C(=O)c1ccc(S(=O)(=O)N(C)C)cc1)c1nc2cc3c(cc2s1)OCO3,2,4,x,2,-1
COC1=C(Br)C(=O)c2nc(C)ccc2C1=O,x,-49,x,98*,x
COc1ccc(N2C(=O)CC(Nc3ccc(N4CCOCC4)cc3)C2=O)c(OC)c1 (configuration not stated),28*,-8,i,1,-11
Cc1ccccc1Nc1nc(NCc2ccco2)c2ccccc2n1,7,3,i,82*,13
COc1ccc(S(=O)(=O)/N=C2\C=C(Nc3ccc(O)cc3)C(=O)c3ccccc32)cc1,18,-7,i,68*,10
CCOC(=O)c1sc(NC(=O)CSc2nc(C)cc(C)n2)c(C#N)c1C,-1,-2,i,4,-1
Cn1cc(Br)c(C(=O)NNC(=O)Nc2ccccc2C(F)(F)F)n1,-3,6,i,-2,0
Cc1cc(/C=N/Nc2ncnc(N)c2[N+](=O)[O-])c(C)n1-c1ccccc1,17,7,i,11,67*
O=C(O/N=C\c1ccc(N2CCCCC2)c([N+](=O)[O-])c1)c1cccc(C(F)(F)F)c1,-1,-1,+,0,-1
COc1cc(C(c2sc3nc(C)nn3c2O)N2CCN(c3ccccc3)CC2)cc(OC)c1OC (configuration not stated),3,-2,i,0,-1
COc1cc2nc(Nc3cccc(F)c3)nc(N)c2cc1OC,-2,6,i,62*,2
CCOC(=O)C1CCN(C(=O)Cn2nc(C)n3c(cc4cc(F)ccc43)c2=O)CC1,3,0,i,-1,50*
CC(C)C(=O)Nc1c2c(nc3ccccc13)N(C)CC2,1,-4,+,2,1
O=C(NNC(=O)C1CCN(S(=O)(=O)c2cccc(Cl)c2)CC1)C1CC1,-2,-4,i,-4,0
SMILES,M18AAP inhibitor,ABHD5 PLIN5 PPI,Rce1 inh,Exocytosis inh,Platelet DG rel
Cc1cc(C)nc(NC(N)=NC2CCCCC2)n1,0,4,i,-1,1
O=C1OC(=O)c2c(Br)c(Br)c(Br)c(Br)c21,x,3,x,-3,x
CNc1nnc(-c2cc3ccccc3oc2=O)s1,-4,4,i,-2,2
Cc1ccc(Cl)cc1NC(=S)N(C)N,17,-9,x,5,-5
O=C(/C=C1\NC2(CCCC2)Cc2ccccc21)N1CCOCC1,11,2,i,77*,0
O=C(Cc1ccc(-n2c(=O)[nH]c3ccsc3c2=O)cc1)NCc1cccnc1,0,0,i,-1,-9
CC1=C(C(=O)OCc2ccccc2)C(c2ccc(-c3ccccc3)cc2)NC(=O)N1CCCC(=O)O (configuration not stated),x,x,+,x,-8
Cc1c(O)cc2n(c1=O)-c1ccccc1C2(C)C,15,-2,x,-4,7
COc1ccc(C)cc1NC(=O)CN1C(=O)COc2ccc(S(=O)(=O)N3CCOCC3)cc21,-1,2,+,1,-7
CCCCCNC(=O)C(c1ccncc1)n1c(=O)c(-c2cc3ccccc3[nH]2)nc2ccccc21 (configuration not stated),x,-3,x,-2,x
O=C(CNc1cccc2ccccc12)N/N=C/c1ccc(OC(=O)/C=C/c2ccco2)cc1,28*,-5,i,4,0
COC(CC(=O)NNC(=S)Nc1ccccc1)OC,13,-3,i,-1,6
Cc1ccc2nc(-c3ccccn3)[nH]c2c1,-15,1,i,-14,58*
COc1cc2c(cc1OC)-c1cc(Nc3cccc(C)c3)nc(=O)n1CC2,2,2,i,2,86*
C#CCOCCOCCOCCNc1nc(N2CCN(C(=O)CCCCCCCCCCNC(=O)[C@@H](CCSC)n3cc(CCO)nn3)CC2)nc(N2CCN(C(=O)CCCCCCCCCCNC(=O)[C@H]([C@@H](C)CC)n3cc(CCCCN=C(N)N)nn3)CC2)n1,x,57*,x,-3,x
CCCCCCCCN1C(=O)[C@H](CC(=O)NCCCOC)C[C@@]2(C(=O)OC)CC(C)(C)CC=C12,x,7,x,1,x
Cc1ccc(-c2nc3ccccc3[nH]2)s1,2,14,u,2,59*
CC(C)C(=O)Nc1ncc2c(n1)CC(c1cccs1)CC2=O (configuration not stated),11,3,i,-3,65*
COc1cc(C=C2C(=O)c3ccccc3C2=O)ccc1O,10,18,i,6,35
O=C(O)CCCN1C(=O)/C(=C\c2ccccc2OCc2ccccc2)SC1=S,-3,-1,i,2,9
COc1cc(C(=O)NCc2nnc(SCC(=O)Nc3nc4ccccc4s3)o2)cc(OC)c1OC,31*,-4,i,4,7
